Records with an inconclusive call do not appear. The source made the active and inactive calls. The call rests on the fitted dose curve; in most records, active means well fitted inhibition curve with a large enough effect; inconclusive means small, poorly fitted or top-dose-only effect; inactive means flat fitted curve, though single readings scatter.

Test [1] concerns the target Luciferin 4-monooxygenase (Photinus pyralis) (UniProt P08659). The test is described as follows: Biochemical firefly luciferase enzyme assay for NPC (AID 624030).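 Further: purified P. pyralis luciferase at 10 nM with luciferin and ATP substrate; nearly all actives have a fitted effect of over 70% in size.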 In short, it runs like this: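 Purified P. pyralis luciferase at 10 nM in 50 mM Tris Acetate (final), luminescence read within 5 minutes of enzyme addition to compounds. Activity normalised to PTC124 versus DMSO; concentration-response curves classed by r2, magnitude and activity.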

The test system of another test is CP215. The test is described as follows: qHTS profiling for inhibitors of Plasmodium falciparum proliferation (AID 504749). Further: nearly all actives have a fitted effect of over 60% in size. Further: potency means the concentration at half of the fitted maximal effect. The conditions noted are these: P. falciparum in erythrocytes, SYBR Green DNA, 72 h; series mostly up to 28.7 µM. An outline of the steps:
(§1)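 Readout was DNA-dye fluorescence from lysed cultures, ex 485/em 535 nm. Parasitized red cells had grown 72 h with compound; data scaled between 0.29 uM artemisinin and DMSO wells and corrected using vehicle-only plates.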

The subject of a further test is CP260. The test is described as above. The conditions noted are these: P. falciparum in erythrocytes, SYBR Green DNA, 72 h; series mostly up to 28.7 µM. In short, it runs like this: as §1
A further test deals with CP266. The description is as above. The conditions noted are these: P. falciparum in erythrocytes, SYBR Green DNA, 72 h; series mostly up to 28.7 µM. In short, it runs like this:
as §1

For the next test, the system named is CP268. The description is as above. The conditions noted are these: P. falciparum in erythrocytes, SYBR Green DNA, 72 h; series mostly up to 28.7 µM. An outline of the steps: as §1
The next test relates to CP291. Described as above. The conditions noted are these: P. falciparum in erythrocytes, SYBR Green DNA, 72 h; series mostly up to 28.7 µM. In short, it runs like this:
as §1

In the next test the test system is CP297. The test is described as above. The note with it: P. falciparum in erythrocytes, SYBR Green DNA, 72 h; series mostly up to 28.7 µM. An outline of the steps: as §1
For the next test, the system named is CP305. The test is described as above. The note with it: P. falciparum in erythrocytes, SYBR Green DNA, 72 h; series mostly up to 28.7 µM. In short, it runs like this:
as §1

The test system of the next test is CP335. Described as above. The note with it: P. falciparum in erythrocytes, SYBR Green DNA, 72 h; series mostly up to 28.7 µM. An outline of the steps:
as §1

A further test relates to DIV14. Described as above. The note with it: P. falciparum in erythrocytes, SYBR Green DNA, 72 h; series mostly up to 28.7 µM. An outline of the steps:
as §1

Another test deals with DIV17. The test is described as above. The note with it: P. falciparum in erythrocytes, SYBR Green DNA, 72 h; series mostly up to 28.7 µM. An outline of the steps:
as §1

The next test relates to FAB9. Described as above. The conditions noted are these: P. falciparum in erythrocytes, SYBR Green DNA, 72 h; series mostly up to 28.7 µM. An outline of the steps: as §1
For another test, the system named is GB4. The description is as above. The note with it: P. falciparum in erythrocytes, SYBR Green DNA, 72 h; series mostly up to 28.7 µM. An outline of the steps:
as §1

The next test concerns HB3. The test is described as above. The note with it: P. falciparum in erythrocytes, SYBR Green DNA, 72 h; series mostly up to 28.7 µM. In short, it runs like this:
as §1

The test system of the next test is ICS. Described as above. The note with it: P. falciparum in erythrocytes, SYBR Green DNA, 72 h; series mostly up to 28.7 µM. In short, it runs like this:
as §1

A further test has as its system JCK. The description is as above. The conditions noted are these: P. falciparum in erythrocytes, SYBR Green DNA, 72 h; series mostly up to 28.7 µM. An outline of the steps: as §1
The test system of a further test is P93_24. Described as above. The note with it: P. falciparum in erythrocytes, SYBR Green DNA, 72 h; series mostly up to 28.7 µM. An outline of the steps:
as §1

The subject of a further test is PC26. Described as above. The conditions noted are these: P. falciparum in erythrocytes, SYBR Green DNA, 72 h; series mostly up to 28.7 µM. In short, it runs like this: as §1
For another test, the system named is PC49. The test is described as above. The note with it: P. falciparum in erythrocytes, SYBR Green DNA, 72 h; series mostly up to 28.7 µM. An outline of the steps:
as §1

For the next test, the system named is TAB109. Described as above. The note with it: P. falciparum in erythrocytes, SYBR Green DNA, 72 h; series mostly up to 28.7 µM. In short, it runs like this:
as §1

Luciferin 4-monooxygenase (Photinus pyralis), sequence (P08659 whole entry, looked up): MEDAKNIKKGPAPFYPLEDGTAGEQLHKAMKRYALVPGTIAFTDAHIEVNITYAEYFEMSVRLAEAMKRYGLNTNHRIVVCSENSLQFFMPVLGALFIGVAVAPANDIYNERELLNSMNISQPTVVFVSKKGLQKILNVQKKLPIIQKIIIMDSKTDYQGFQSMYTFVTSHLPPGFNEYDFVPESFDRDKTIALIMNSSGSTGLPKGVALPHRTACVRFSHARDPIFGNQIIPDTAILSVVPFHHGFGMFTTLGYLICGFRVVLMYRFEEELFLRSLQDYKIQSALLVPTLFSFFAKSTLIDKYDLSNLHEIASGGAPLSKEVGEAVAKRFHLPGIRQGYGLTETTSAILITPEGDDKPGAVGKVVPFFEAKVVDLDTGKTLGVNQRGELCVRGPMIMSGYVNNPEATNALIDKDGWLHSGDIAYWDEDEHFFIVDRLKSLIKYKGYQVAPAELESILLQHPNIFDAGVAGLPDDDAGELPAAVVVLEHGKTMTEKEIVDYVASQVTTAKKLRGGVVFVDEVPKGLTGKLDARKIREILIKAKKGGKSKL

As to `CCCCC/C(C=O)=C/c1ccccc1`, the Potency result (in test [1]; with CP215; in the test with CP260; in the test on CP266; in the test with CP268; in the test on CP291) was “inactive” throughout. Moreover, the Potency result in the test on CP297, in the test on CP305, in the test on CP335, in the test on DIV14, with DIV17 and in the test on FAB9 was “inactive” each time. For the same compound, the Potency result with GB4, with HB3, in the test with ICS, in the test with JCK, with P93_24 and with PC26 was “inactive” in each case. Further, the Potency result in the test on PC49 and in the test on TAB109 was “inactive” throughout.

Turning to `CNC1C(O)C(OC2C(N)CC(N)C(OC3OC(CN)=CCC3N)C2O)OCC1(C)O` (stereo not given), the Potency result (in test [1]; in the test on CP215; in the test on CP260; with CP266; in the test on CP268; in the test on CP291) was “inactive” each time. The Potency result in the test on CP297, in the test on CP305, in the test with CP335, in the test on DIV14, with DIV17 and in the test on FAB9 was “inactive” throughout. Moreover, the Potency entry with GB4, in the test on HB3, with ICS, in the test with JCK, in the test on P93_24 and with PC26 was “inactive” in each case. In addition, the Potency entry with PC49 and in the test on TAB109 was “inactive” throughout.

Take `Cc1cn([C@H]2CC(F)[C@@H](CO)O2)c(=O)[nH]c1=O` (stereo not given in full): the Potency entry (in test [1]; in the test on CP215; in the test on CP260; with CP266; in the test on CP268; in the test with CP291) was “inactive” throughout. For the same compound, the Potency result in the test with CP297, with CP305, with CP335, with DIV14, in the test with DIV17 and in the test with FAB9 was “inactive” throughout. Further, the Potency result in the test with GB4, in the test on HB3, in the test with ICS, with JCK, in the test with P93_24 and in the test with PC26 was “inactive” in each case. Besides, the Potency entry in the test on PC49 and in the test with TAB109 was “inactive” throughout.

Take `CC12C=CC(=O)C=C1[C@@H](F)CC1C2C(O)CC2(C)C1CC[C@]2(O)C(=O)CO` (stereo not given in full): the Potency result (in test [1]; in the test on CP215; in the test on CP260; in the test on CP266; with CP268; with CP291) was “inactive” in each case. Besides, the Potency result with CP297, in the test with CP305, with CP335, in the test on DIV14, with DIV17 and in the test with FAB9 was “inactive” each time. Besides, the Potency result in the test on GB4, in the test with HB3, in the test with ICS, with JCK, in the test with P93_24 and in the test with PC26 was “inactive” in each case. The Potency result with PC49 and with TAB109 was “inactive” throughout.

With `C[C@]12CC[C@@H]3c4ccc(O)cc4CC[C@H]3[C@@H]1C[C@H](O)C2O` (stereo not given in full), the Potency result (in [1]; in the test with CP215; in the test on CP260; in the test with CP266; in the test with CP268; in the test on CP291) was “inactive” throughout. Moreover, the Potency result in the test on CP297, in the test with CP305, in the test on CP335, in the test with DIV14, in the test on DIV17 and in the test on FAB9 was “inactive” throughout. Also, the Potency entry in the test with GB4, with HB3, in the test on ICS, with JCK, with P93_24 and with PC26 was “inactive” in each case. Also, the Potency result in the test with PC49 and in the test with TAB109 was “inactive” each time.

`CC[C@@H](C)C(N)C(=O)O` (stereo not given in full): the Potency result (in [1]; in the test on CP215; with CP260; with CP266; with CP268; in the test with CP291) was “inactive” each time. Also, the Potency entry in the test with CP297, with CP305, in the test with CP335, with DIV14, with DIV17 and in the test on FAB9 was “inactive” throughout. For the same compound, the Potency result with GB4, in the test on HB3, in the test on ICS, in the test with JCK, in the test on P93_24 and in the test on PC26 was “inactive” throughout. In addition, the Potency result in the test on PC49 and in the test with TAB109 was “inactive” in each case.

With `COC(c1ccccc1)(c1ccccc1)C(Oc1nc(C)cc(C)n1)C(=O)O` (stereo not given), the Potency entry (in test [1]; in the test on CP215; in the test with CP260; in the test with CP266; in the test with CP268; with CP291) was “inactive” throughout. Also, the Potency entry with CP297, with CP305, in the test with CP335, with DIV14, with DIV17 and with FAB9 was “inactive” each time. In addition, the Potency entry in the test with GB4, in the test on HB3, in the test on ICS, in the test with JCK, with P93_24 and in the test with PC26 was “inactive” throughout. Further, the Potency result in the test with PC49 and in the test on TAB109 was “inactive” throughout.

`OCC1O[C@@H](O[C@@H]2C(CO)OC(O)C(O)C2O)C(O)C(O)C1O` (stereo not given in full): the Potency result (in [1]; in the test with CP215; with CP260; with CP266; in the test on CP268; in the test with CP291) was “inactive” throughout. The Potency entry in the test on CP297, in the test with CP305, in the test with CP335, in the test on DIV14, in the test on DIV17 and in the test on FAB9 was “inactive” in each case. For the same compound, the Potency entry in the test with GB4, with HB3, with ICS, in the test on JCK, in the test with P93_24 and with PC26 was “inactive” in each case. Moreover, the Potency entry with PC49 and in the test with TAB109 was “inactive” in each case.

`CC(C)C[C@@H](NC(=O)[C@@H](Cc1ccccc1)NC(=O)c1cnccn1)B(O)O`: in [1], the Potency result was “inactive”. The Potency is 675 nM (active) in the test with CP215; 100 nM (active) in the test with CP260; 379 nM (active) with CP266; 135 nM (active) with CP268; 151 nM (active) in the test on CP291; 379 nM (active) with CP297. Further, the Potency was 757 nM (active) with CP305; 107 nM (active) with CP335; 601 nM (active) with DIV14; 426 nM (active) with DIV17; 141 nM (active) with FAB9; 120 nM (active) in the test on GB4. Besides, the Potency is 79.4 nM (active) with HB3; 44.7 nM (active) in the test on ICS; 141 nM (active) in the test on JCK; 158 nM (active) with P93_24; 338 nM (active) in the test with PC26; 158 nM (active) in the test with PC49. In addition, the Potency with TAB109 is 70.8 nM (active).

On to `C[C@@H]1C(SC2Cn3cnc[n+]3C2)=C(C(=O)[O-])N2C(=O)[C@H]([C@@H](C)O)[C@@H]12` (stereo not given in full), for which the Potency result (in test [1]; in the test with CP215; in the test on CP260; in the test on CP266; with CP268; in the test with CP291) was “inactive” each time. For the same compound, the Potency result with CP297, in the test on CP305, in the test on CP335, in the test with DIV14, in the test on DIV17 and with FAB9 was “inactive” in each case. In addition, the Potency result in the test with GB4, in the test on HB3, in the test with ICS, in the test with JCK, in the test with P93_24 and with PC26 was “inactive” throughout. For the same compound, the Potency entry in the test with PC49 and in the test on TAB109 was “inactive” in each case.

As for `O=C1CC[C@H](C(=O)N[C@@H]2C[C@H]2c2ccccc2)N1`, the Potency entry (in [1]; with CP215; in the test on CP260; in the test with CP266; in the test on CP268; in the test on CP291) was “inactive” in each case. The Potency entry in the test on CP297, in the test with CP305, with CP335, in the test on DIV14, in the test with DIV17 and with FAB9 was “inactive” throughout. Further, the Potency entry in the test on GB4, in the test with HB3, in the test with ICS, with JCK, in the test with P93_24 and in the test with PC26 was “inactive” each time. For the same compound, the Potency result in the test on PC49 and with TAB109 was “inactive” each time.

For the origin of these results see PubChem BioAssay (NCATS).
